Inconclusive results are not listed. Calls of active or inactive are those of the source. Unless noted, the call rests on the fitted dose curve; in most records, active means well fitted curve in the direction sought with a large enough effect; inconclusive means small, poorly fitted or top-dose-only effect, or another doubt; inactive means no such curve, though single readings can be large; an effect the other way counts as inactive or inconclusive.
How the values were obtained:
[1] = qHTS assay for small molecule antagonists of peroxisome proliferator-activated receptor delta signaling (AID 588535); details: HEK293T PPARd-UAS-bla, beta-lactamase FRET ratio, 18 h; 460 nm channel;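 further: cells co-treated with a PPAR-delta agonist as stimulator during compound exposure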
Outline: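 Compounds tested in titration on PPAR-delta-UAS-bla HEK293T cells grown in charcoal/dextran-stripped serum (2%); beta-lactamase activity read via CCF4 emission at 460 and 530 nm.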

[2] = target: Vitamin D3 receptor (Homo sapiens) (UniProt P11473); assay: qHTS assay for small molecule antagonists of vitamin D receptor signaling (AID 588541; calls by dose curve;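 further: receptor activated by calcitriol during compound treatment; on the % scale 0 is the no-effect control and ±100 the full control effect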); details: HEK293T VDR-UAS-bla, beta-lactamase ratio, antagonist mode; series mostly up to 76.7 µM
Chain of Vitamin D3 receptor (Homo sapiens) (P11473 whole entry, looked up): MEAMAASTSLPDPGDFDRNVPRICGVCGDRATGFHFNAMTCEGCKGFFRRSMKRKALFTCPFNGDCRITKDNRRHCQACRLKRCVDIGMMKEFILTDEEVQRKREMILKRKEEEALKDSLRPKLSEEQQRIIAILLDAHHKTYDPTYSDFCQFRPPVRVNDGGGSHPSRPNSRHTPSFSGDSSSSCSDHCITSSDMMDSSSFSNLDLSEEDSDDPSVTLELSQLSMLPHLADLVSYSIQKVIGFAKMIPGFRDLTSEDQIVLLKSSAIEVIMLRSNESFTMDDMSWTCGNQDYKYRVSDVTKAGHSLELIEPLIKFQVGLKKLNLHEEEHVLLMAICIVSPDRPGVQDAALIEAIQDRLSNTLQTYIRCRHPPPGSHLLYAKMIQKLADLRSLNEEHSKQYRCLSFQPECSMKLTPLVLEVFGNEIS
Outline: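 VDR-UAS-bla HEK293T cells (2000/well, 2% charcoal-stripped FBS) were treated with titrated compounds plus 1-alpha,25-dihydroxyvitamin D3 (50 nM or 3 nM final) for 16 h at 37 C. CCF4 beta-lactamase fluorescence was read; Hill fits gave IC50.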

[3] = target: Vitamin D3 receptor (Homo sapiens) (UniProt P11473); assay: qHTS assay for small molecule agonists of vitamin D receptor signaling (AID 588543; calls by dose curve;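 further: 0% = DMSO basal and 100% = reference agonist control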); details: HEK293T VDR-UAS-bla, beta-lactamase ratio, 16 h; series mostly up to 76.8 µM
Outline: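 Measured: β-lactamase reporter activity (CCF4, 405 nm excitation, 460/530 nm emission) in HEK293T VDR-UAS-bla cells after 16 h compound exposure at 37 °C. Normalization against 50 nM 1α,25-dihydroxyvitamin D3 and DMSO; Hill-fit EC50.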

[4] = target: Thyroid hormone receptor beta (Homo sapiens) (UniProt P10828); assay: qHTS assay for small molecule agonists of thyroid hormone receptor beta signaling (AID 588545; calls by dose curve); details: TR-UAS-bla GripTite HEK 293, beta-lactamase ratio, agonist mode, 18 h; series mostly up to 76.7 µM
Chain of Thyroid hormone receptor beta (Homo sapiens) (P10828 whole entry, looked up): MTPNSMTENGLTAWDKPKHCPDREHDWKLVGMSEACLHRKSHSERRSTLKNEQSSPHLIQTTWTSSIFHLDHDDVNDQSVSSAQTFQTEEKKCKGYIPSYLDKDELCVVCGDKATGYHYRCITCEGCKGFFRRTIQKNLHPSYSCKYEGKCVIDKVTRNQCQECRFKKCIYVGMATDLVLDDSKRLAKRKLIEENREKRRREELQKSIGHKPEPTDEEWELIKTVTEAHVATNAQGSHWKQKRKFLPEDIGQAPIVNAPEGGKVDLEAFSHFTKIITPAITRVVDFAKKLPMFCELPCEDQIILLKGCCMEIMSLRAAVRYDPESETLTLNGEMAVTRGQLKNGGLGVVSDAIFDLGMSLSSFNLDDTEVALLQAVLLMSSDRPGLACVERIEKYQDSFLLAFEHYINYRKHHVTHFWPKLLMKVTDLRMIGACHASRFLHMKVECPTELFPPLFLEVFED
Outline: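 Cells (2500/well) were seeded, incubated 4 hrs at 37 C, dosed with a compound series, incubated 18 hrs, loaded with CCF4 dye for 2 hrs at RT, then read for fluorescence. Data were scaled between DMSO (0%) and 10 nM T3 (100%).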

[5] = qHTS assay for small molecule antagonists of retinoid X receptor alpha signaling (AID 588546; active means well fitted inhibition curve with a large enough effect in the signal ratio, with a control signal flat, not every such curve was filed as active; the % refers to the signal ratio;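 further: cells stimulated with 9-cis-retinoic acid as agonist; on the % scale 0 is the no-effect control and ±100 the full control effect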); details: HEK293T RXRa-UAS-bla, beta-lactamase ratio, antagonist mode; measured here: W530 green channel, cytotoxicity proxy
Outline: (§1)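 Beta-lactamase reporter inhibition, read as CCF4 fluorescence ratio (ex 405, em 460/530 nm) after 2 h at RT. HEK293T UAS-bla cells, 2500/well, were stimulated with 9-cis-RA at 500 or 100 nM final alongside test compound for 18 h at 37 C.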

[6] = target: Retinoic acid receptor RXR-alpha (Homo sapiens) (UniProt P19793); assay: as above; details: HEK293T RXRa-UAS-bla, beta-lactamase ratio, antagonist mode
Chain of Retinoic acid receptor RXR-alpha (Homo sapiens) (P19793 whole entry, looked up): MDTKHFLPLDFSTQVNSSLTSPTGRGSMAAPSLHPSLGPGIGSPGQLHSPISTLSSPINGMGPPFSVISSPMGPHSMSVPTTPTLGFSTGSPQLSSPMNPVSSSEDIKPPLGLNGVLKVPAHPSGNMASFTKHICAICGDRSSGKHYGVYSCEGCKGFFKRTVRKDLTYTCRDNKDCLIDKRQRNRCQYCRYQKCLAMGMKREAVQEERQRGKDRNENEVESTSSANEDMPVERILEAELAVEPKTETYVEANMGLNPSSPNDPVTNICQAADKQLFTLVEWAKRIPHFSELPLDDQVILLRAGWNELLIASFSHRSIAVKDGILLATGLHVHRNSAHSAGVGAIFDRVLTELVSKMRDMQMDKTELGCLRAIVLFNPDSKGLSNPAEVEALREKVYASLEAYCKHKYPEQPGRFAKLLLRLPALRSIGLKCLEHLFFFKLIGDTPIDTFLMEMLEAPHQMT
Outline: as §1

[7] = qHTS assay for small molecule agonists of the antioxidant response element (ARE) signaling pathway (AID 651741; active means well fitted activation curve with a large enough effect in the signal ratio; the % refers to the signal ratio; further: % of control where 0% means no effect); details: HepG2 ARE-bla reporter, beta-lactamase FRET ratio, 16 h; series mostly up to 96 µM
Outline: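 Beta-lactamase reporter expression driven by the antioxidant response element in HepG2 cells was detected by fluorescence with LiveBLAzer B/G FRET substrate (2 h, room temperature) following 16 h compound treatment at 37 C.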

[8] = qHTS assay for small molecule activators of the p53 signaling pathway (AID 651743; active means well fitted activation curve with a large enough effect in the signal ratio, not every such curve was filed as active; the % refers to the signal ratio; further: % of control where 0% means no effect); details: HCT-116 p53RE-bla, beta-lactamase FRET ratio, 16 h; activation: stronger effect = higher value
Outline: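 Here HCT-116 cells with an integrated p53-responsive beta-lactamase gene were incubated with compounds (16 hours, 37 C) after a 5-hour plating period; beta-lactamase activity was detected as fluorescence intensity via B/G FRET substrate.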

[9] = qHTS assay for environmental chemicals that activate the Aryl hydrocarbon Receptor (AhR) signaling pathway (AID 651777); details: 1A2-DRE human hepatoma cells, luciferase, 24 h; activation: stronger effect = higher value; further: % of control where 0% means no effect; nearly all actives have a fitted effect of over 15% in size
Outline: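 Luminescence read-out: One-Glo added for 30 min at RT after 24 hr compound treatment (37 C, 5% CO2) of human hepatoma cells expressing a DRE/CYP1A2 promoter–luciferase reporter; increased signal indicates AhR activation.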

[10] = target: Peroxisome proliferator-activated receptor alpha (Homo sapiens) (UniProt Q07869); assay: qHTS assay for small molecule agonists of the peroxisome proliferator-activated receptor alpha (PPARalpha) signaling pathway (AID 651778); details: PathHunter PPARalpha complementation, chemiluminescence, 6 h; max response: stronger effect = higher value; further: potency means the concentration at half of the fitted maximal effect; on max response: % of control where 0% means no effect
Chain of Peroxisome proliferator-activated receptor alpha (Homo sapiens) (Q07869 whole entry, looked up): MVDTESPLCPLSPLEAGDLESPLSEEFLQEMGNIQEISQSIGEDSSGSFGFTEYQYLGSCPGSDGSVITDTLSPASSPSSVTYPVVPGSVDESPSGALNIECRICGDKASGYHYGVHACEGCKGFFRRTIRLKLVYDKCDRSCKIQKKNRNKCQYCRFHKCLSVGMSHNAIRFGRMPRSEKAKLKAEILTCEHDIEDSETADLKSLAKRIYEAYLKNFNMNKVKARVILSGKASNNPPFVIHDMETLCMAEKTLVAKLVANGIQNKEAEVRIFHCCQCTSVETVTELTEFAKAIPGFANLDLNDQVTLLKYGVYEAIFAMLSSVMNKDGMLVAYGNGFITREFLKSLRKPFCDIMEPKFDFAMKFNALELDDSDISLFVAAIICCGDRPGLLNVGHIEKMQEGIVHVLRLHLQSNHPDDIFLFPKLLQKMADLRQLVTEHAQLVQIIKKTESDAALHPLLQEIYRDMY
Outline: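 Cells plated at 2,000/well and held overnight at 37 C, 5% CO2, then compound added by pin tool for 6 hr; after PathHunter detection reagent and 60 min at room temperature, chemiluminescence from enzyme complementation was read.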

[11] = qHTS assay for small molecule agonists of the antioxidant response element (ARE) signaling pathway measured by Nrf2-dependant transcriptional activity - cell viability counter screen (AID 720653; active means well fitted curve in the direction sought with a large enough effect in the repeat runs; an effect the other way counts as inactive or inconclusive; further: on the % scale 0 is the no-effect control and ±100 the full control effect); details: ARE-bla HepG2 viability, CellTiter-Glo ATP luminescence, 16 h; max response: stronger effect = lower value
Outline: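 ARE-bla HepG2 cells (2,000/well) rested 5 hrs at 37C/5% CO2, then exposed to compounds in DMSO for 16 hrs. Viability was read in the same wells as intracellular ATP by luminescence, 30 min at room temperature after reagent addition.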

[12] = qHTS assay for cell viability of HEK293 cells (AID 743288); details: ATP luminescence (CellTiter-Glo), 18 h; max response: stronger effect = lower value; further: on the % scale 0 is the no-effect control and ±100 the full control effect; nearly all actives have a fitted effect of over 50% in size
Outline: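 HEK293, 18 h, 37 C, ATP luminescence. Cells at 2,000/well were allowed at least 5 h to settle before dosing; CellTiter-Glo developed 30 min at RT.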

[13] = qHTS assay for cell viability of the p53RE-bla HCT-116 cell line (AID 743292); details: p53RE-bla HCT-116 viability, ATP luminescence, 16 h; series mostly up to 95 µM; further: on the % scale 0 is the no-effect control and ±100 the full control effect; nearly all actives have a fitted effect of over 55% in size
Outline: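 Luminescent ATP quantitation (CellTiter-Glo) served as the viability read-out; reagent was added after 16 h compound exposure at 37 C and read after 30 min at room temperature. Cells: p53RE-bla HCT-116, 4,000 per well.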

[14] = target: Nuclear receptor subfamily 1 group I member 2 (Rattus norvegicus) (UniProt Q9R1A7); assay: qHTS assay for small molecule activators of the rat pregnane X receptor (rPXR) signaling pathway (AID 651751; call rule not given here; further: 0% is about no effect); details: rPXR reporter cells, luciferase (One-Glo), 24 h
Chain of Nuclear receptor subfamily 1 group I member 2 (Rattus norvegicus) (Q9R1A7 whole entry, looked up): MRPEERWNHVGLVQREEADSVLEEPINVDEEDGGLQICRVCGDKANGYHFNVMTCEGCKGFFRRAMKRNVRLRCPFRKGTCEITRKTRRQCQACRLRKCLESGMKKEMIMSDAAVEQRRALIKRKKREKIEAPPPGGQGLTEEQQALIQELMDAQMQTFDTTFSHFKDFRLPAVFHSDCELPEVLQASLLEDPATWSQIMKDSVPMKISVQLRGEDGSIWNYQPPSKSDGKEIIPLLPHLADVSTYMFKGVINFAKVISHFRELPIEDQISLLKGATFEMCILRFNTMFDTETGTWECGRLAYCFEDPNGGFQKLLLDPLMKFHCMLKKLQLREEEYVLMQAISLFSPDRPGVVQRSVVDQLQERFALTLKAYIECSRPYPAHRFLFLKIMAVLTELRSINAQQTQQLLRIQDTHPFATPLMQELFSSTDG

[15] = qHTS assay for small molecule activators of the human pregnane X receptor (PXR) signaling pathway (AID 720659; call rule not given here; further: 0% is about no effect); details: DPX-2 HepG2 CYP3A4-luciferase, 24 h; series mostly up to 92.3 µM
[16] = target: Glucocorticoid receptor (Homo sapiens) (UniProt P04150); assay: qHTS assay for small molecule agonists of glucocorticoid receptor signaling (AID 588532; active means well fitted curve in the direction sought with a large enough effect in the signal ratio, with a control signal flat; the % refers to the signal ratio;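 further: 100% = dexamethasone at 0.1 µM and 0% = DMSO only wells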); details: HeLa MMTV-bla, beta-lactamase ratio, agonist, 18 h; stronger effect = higher value; percent of dexamethasone control, DMSO zero
Chain of Glucocorticoid receptor (Homo sapiens) (P04150 whole entry, looked up): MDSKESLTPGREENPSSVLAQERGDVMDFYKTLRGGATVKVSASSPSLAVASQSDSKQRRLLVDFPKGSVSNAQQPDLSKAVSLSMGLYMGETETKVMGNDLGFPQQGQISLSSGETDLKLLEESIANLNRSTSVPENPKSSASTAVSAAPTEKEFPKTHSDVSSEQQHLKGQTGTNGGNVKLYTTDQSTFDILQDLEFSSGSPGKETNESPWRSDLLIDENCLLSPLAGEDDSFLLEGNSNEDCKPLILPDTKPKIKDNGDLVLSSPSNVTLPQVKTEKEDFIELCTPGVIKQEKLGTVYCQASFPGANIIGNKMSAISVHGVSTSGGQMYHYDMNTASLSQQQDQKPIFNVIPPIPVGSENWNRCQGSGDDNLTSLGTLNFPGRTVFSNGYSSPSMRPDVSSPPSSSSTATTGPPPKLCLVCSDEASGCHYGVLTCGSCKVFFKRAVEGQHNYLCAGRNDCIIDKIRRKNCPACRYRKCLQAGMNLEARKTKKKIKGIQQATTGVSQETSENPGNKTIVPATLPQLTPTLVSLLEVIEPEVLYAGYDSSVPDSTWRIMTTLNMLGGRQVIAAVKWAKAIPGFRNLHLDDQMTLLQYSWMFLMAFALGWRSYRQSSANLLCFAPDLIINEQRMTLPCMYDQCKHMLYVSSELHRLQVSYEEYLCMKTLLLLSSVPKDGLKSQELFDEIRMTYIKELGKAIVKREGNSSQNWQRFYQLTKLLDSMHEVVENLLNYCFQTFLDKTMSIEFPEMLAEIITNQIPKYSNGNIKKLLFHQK
Outline: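 MMTV-bla HeLa, beta-lactamase reporter; medium with 1% charcoal/dextran-stripped FBS; cpds up to 92 uM, 18 h, 37 C; CCF4 readout 460/530 nm; Hill fit → EC50, efficacy vs 0.1 uM dexamethasone = 100%.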

[17] = target: Glucocorticoid receptor (Homo sapiens) (UniProt P04150); assay: qHTS assay for small molecule antagonists of glucocorticoid receptor signaling (AID 588533; active means well fitted inhibition curve with a large enough effect in the signal ratio, with a control signal flat, not every such curve was filed as active; the % refers to the signal ratio;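 further: cells stimulated with 2 nM dexamethasone as agonist; on the % scale 0 is the no-effect control and ±100 the full control effect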); details: HeLa MMTV-bla, GRE beta-lactamase ratio, antagonist mode, 18 h; series mostly up to 76.8 µM
Outline: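 Antagonist-mode qHTS: compound titrations added to GRE-bla HeLa cells, then dexamethasone 2 nM final; 18 h, 37 C. CCF4 FRET fluorescence normalized to dexamethasone and DMSO; IC50 from Hill fit.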

[18] = qHTS assay for small molecule agonists of retinoid X receptor alpha signaling (AID 588544; calls by dose curve;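 on activation: 0% = DMSO basal wells and 100% = reference agonist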); details: HEK293T RXRa-UAS-bla, beta-lactamase reporter, 18 h; 530 nm emission
[19] = target: Retinoic acid receptor RXR-alpha (Homo sapiens) (UniProt P19793); assay: as above; details: HEK293T RXRa-UAS-bla, beta-lactamase reporter, 18 h; series mostly up to 76.7 µM
[20] = qHTS assay for small molecule agonists of the antioxidant response element (ARE) signaling pathway measured by Nrf2-dependant transcriptional activity (AID 720636; active means well fitted curve in the direction sought with a large enough effect in the repeat runs; an effect the other way counts as inactive or inconclusive; further: % of control where 0% means no effect); details: ARE-luc HepG2, Nrf2 luciferase reporter, 16 h; series mostly up to 92.4 µM
Outline: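 HepG2 ARE-luc reporter line, 1% dialyzed FBS; 6 hr attachment at 37 C, compound pinned in, 16 hr at 37 C/5% CO2; ONE-Glo, 30 min RT, luminescence read.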

CCCC/C=C\CCCCCCCCCC=O
-13.9%: max response [5]
-21.9%: max response [1]
inactive: Potency [2] | outcome [3] | Potency [4] | max response [6] 6.53% | Potency [7] | activation [8] 0.222% | activation [9] 1.27% | max response [10] 7.85% | max response [11] -12.8% | max response [12] 3.95% | Potency [13] | max response [14] 4.56% | outcome [15]

CCCCCCC(O)CCCCCCCCCCC(=O)OC (centres undefined)
active: Potency [10] 20 µM
18.1%: max response [1]
inactive: activation [16] -20.2% | Potency [17] | Potency [2] | outcome [3] | Potency [19] | Potency [7] | activation [8] 0.349% | max response [11] 9.9% | max response [12] -0.436% | Potency [13] | max response [14] -2.07% | outcome [15]
-11.4%: max response [18]

CC(C)(N=C=O)c1cccc(C(C)(C)N=C=O)c1
inactive: activation [16] 9.9% | Potency [17] | outcome [3] | Potency [19] | Potency [4] | max response [6] -29.1% | Potency [7] | activation [9] 0.551% | max response [10] -1.39% | Potency [20] | max response [11] -5.26% | Potency [13] | max response [14] 4.49%
8.92%: max response [18]
-4.03%: max response [5]
9.94%: max response [1]

CCNc1nc(NC(C)CC)nc(OC)n1 (centres undefined)
-13.5%: max response [18]
-8.46%: max response [5]
inactive: activation [16] -21% | Potency [17] | Potency [2] | outcome [3] | Potency [19] | Potency [4] | max response [6] 7.45% | Potency [7] | activation [8] -1.96% | activation [9] 2.63% | max response [10] 5.06% | Potency [20] | max response [11] 16.1% | max response [12] -2.08% | Potency [13] | max response [14] 1.4% | outcome [15]

CCCCCCCCCCCCc1ccccc1
-16.9%: max response [1]
inactive: outcome [3] | Potency [19] | max response [6] 3.12% | Potency [7] | activation [8] -0.535% | max response [10] -0.756% | Potency [20] | max response [11] -12.7% | max response [12] 2.81% | Potency [13] | max response [14] 0.082% | outcome [15]
-7.45%: max response [18]
-16.5%: max response [5]

CCOCCOCCOCCO
-7.49%: max response [18]
inactive: Potency [2] | outcome [3] | Potency [19] | max response [6] -20% | Potency [7] | activation [8] -1.32% | max response [10] -1.08% | Potency [20] | max response [11] 19.8% | Potency [13] | max response [14] 10.6% | outcome [15]
0.354%: max response [5]
